Here are results for 7 molecules from PubChem BioAssay (Tox21).

Assay [1] in a line: qHTS assay to identify small molecule antagonists of the constitutive androstane receptor (CAR) signaling pathway - cell viability counter screen (AID 1224837). Further: nearly all actives have a fitted effect of over 45% in size. Summed up: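 Viability was measured with CellTiter-Fluor in a HepG2 line carrying stably transfected hCAR and a CYP2B6-2.2kb construct. Cells were exposed for 23 hr at 37 C to 15 compound concentrations with 50 nM CITCO as agonist.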

In assay [2] the target is Nuclear receptor subfamily 1 group I member 3 (Homo sapiens) (UniProt Q14994). The experiment in a line: qHTS assay to identify small molecule antagonists of the constitutive androstane receptor (CAR) signaling pathway (AID 1224838).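 Further: HepG2 cells stably expressing hCAR with CYP2B6 luciferase reporter stimulated by CITCO; nearly all actives have a fitted effect of over 40% in size.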 Further: potency means the concentration at half of the fitted maximal effect. Summed up:
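Antagonist mode used CITCO at a final 50 nM to activate CAR in human hepatoma HepG2 cells carrying stable hCAR and a 2.2 kb CYP2B6 promoter-luciferase construct. Compounds were tested at 15 concentrations over 24 h, with luminescence as the end point.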
(In qHTS, concentration-response curves come from the screen itself.)

For assay [3] the target is unchanged. The experiment in a line: qHTS assay to identify small molecule agonists of the constitutive androstane receptor (CAR) signaling pathway (AID 1224839). Further: nearly all actives have a fitted effect of over 15% in size. Summed up: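 Stable hCAR/CYP2B6-2.2kb HepG2 line in DMEM with 10% FBS; compounds (15 concentrations) and 0.75 uM PK11195 final, 24 h at 37 C/5% CO2, then ONE-Glo luminescence after 30 min.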
Assay [4] is described as follows: qHTS assay to identify small molecule antagonists of the estrogen related receptor signaling pathway with the pleiotropic PPARgamma coactivator (PGC) from Tox21 10K library - cell viability counter screen (AID 1224840; active means well fitted cell-killing curve with a large enough effect in the repeat runs, not every such curve was filed as active; further: nearly all actives have a fitted effect of over 40% in size; further: potency means the concentration at half of the fitted maximal effect). Summed up: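 Multiplexed viability counter screen in the PGC/ERR cell line: cells treated with DMSO-dissolved compounds for 17.5 hours at 37 C, then viability measured as CellTiter-Fluor fluorescence.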

The nature of assay [5]: qHTS assay to identify small molecule antagonists of the estrogen related receptor signaling pathway with the pleiotropic PPARgamma coactivator (PGC) from Tox21 10K library (AID 1224841; call rule not given here; further: actives are mostly falling curves and most rising ones were filed inactive; nearly all actives have a fitted effect of over 50% in size; further: potency means the concentration at half of the fitted maximal effect). Summed up: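 Steps: plate 2,000 PGC/ERR cells per well; incubate 6 h at 37 C with 5% CO2; transfer compounds from DMSO stocks by pin tool; incubate 18 h at 37 C; add One-Glo; measure luminescence 30 min later.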

Assay [6] is described as follows: qHTS assay to identify small molecule agonists of the estrogen related receptor signaling pathway with the pleiotropic PPARgamma coactivator (PGC) from Tox21 10K library (AID 1224842). Further: nearly all actives have a fitted effect of over 15% in size. Summed up: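 PGC/ERR reporter cells (NTP line) were seeded 2,000 per well, rested 6 h at 37 C/5% CO2, then pin-dosed with compounds in DMSO for 18 h at 37 C; luciferase read by One-Glo luminescence after 30 min at room temperature.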

Assay [7] concerns the target Thyrotropin receptor (Homo sapiens) (UniProt P16473). Description: qHTS assay to identify small molecule agonists of the thyroid stimulating hormone receptor (TSHR) signaling pathway (AID 1224843; calls by dose curve; further: nearly all actives have a fitted effect of over 45% in size). Summed up: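 Compounds are titrated over 15 concentrations, in triplicate, onto TSHR-HEK293 cells seeded at 800/well. Plates sit 30 min at room temperature before cAMP-d2 and anti-cAMP cryptate are added; signal is read after a further hour.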

The nature of assay [8]: qHTS assay to identify small molecule agonists of H2AX (AID 1224845; active means well fitted activation curve with a large enough effect in the signal ratio in the repeat runs, not every such curve was filed as active; the % refers to the signal ratio; further: potency means the concentration at half of the fitted maximal effect). Summed up: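 Wild-type CHO-K1 cells plated overnight, then exposed 3 hr at 37C to compounds at 15 concentrations (0.76% DMSO). Lysed, then HTRF anti-pH2AX(S139)-cryptate/anti-H2AX-d2 detection after 24 hr at room temperature; emissions 665 and 620 nm.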
A short description of assay [9]: qHTS assay to identify small molecule agonists of the hypoxia (HIF-1) signaling pathway (AID 1224846; active means well fitted activation curve with a large enough effect in the signal ratio in the repeat runs, not every such curve was filed as active; the % refers to the signal ratio). Summed up:
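Compounds from the Tox21 10K library, dissolved in DMSO, are tested for induction of a hypoxia response element–controlled beta-lactamase reporter in ME-180 cells. Exposure lasts 17 hrs at 37C after a 5 hr settling period, followed by CCF4-AM FRET substrate.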

Assay [10] can be described thus: qHTS assay to identify small molecule agonists of H2AX - cell viability counter screen (AID 1224847; calls by dose curve; further: nearly all actives have a fitted effect of over 30% in size; further: potency means the concentration at half of the fitted maximal effect; on activity change, negative = cytotoxicity: top concentration of the series differs between compounds). Summed up:
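Viability of CHO-K1 (wild type) cells after 3 hr compound exposure was measured by CellTiter-Glo luminescence.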

A short description of assay [11]: qHTS assay to identify small molecule antagonists of the estrogen related receptor (ERR) signaling pathway from Tox21 library (AID 1224848). Further: nearly all actives have a fitted effect of over 50% in size. Further: potency means the concentration at half of the fitted maximal effect. Summed up: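 First, 2,000 ERR cells per well were plated and held 6 h at 37 C/5% CO2. Next, compounds in DMSO were pinned in and left 18 h at 37 C. Finally, ONE-Glo was added and luminescence read after 30 min at room temperature.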

A short description of assay [12]: qHTS assay to identify small molecule agonists of the estrogen related receptor (ERR) signaling pathway from Tox21 library (AID 1224849; calls by dose curve; further: nearly all actives have a fitted effect of over 15% in size). To be noted: ERR reporter cell line, ONE-Glo luciferase, 18 h; at 92.4 µM (top of the series) unless noted. Summed up:
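Cells carrying the ERR reporter were plated and allowed to settle for 6 h, exposed to library compounds for 18 h at 37 C, then lysed with ONE-Glo and luminescence measured.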

A short description of assay [13]: qHTS RealTime-Glo MT Cell Viability Assay in HepG2 cells - 24 hour (AID 1224867). Further: nearly all actives have a fitted effect of over 50% in size. Further: potency means the concentration at half of the fitted maximal effect. Summed up: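 qHTS, HepG2, 600 cells/well, RealTime-Glo (NanoLuc + prosubstrate) added with cells; 5 h preincubation; DMSO compound addition; 37 C; luminescence at 0/8/16/24/32/40 h.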
Assay [14] can be described thus: qHTS RealTime-Glo MT Cell Viability Assay in HEK293 cells - 32 hour (AID 1224868). Further: nearly all actives have a fitted effect of over 50% in size. Further: potency means the concentration at half of the fitted maximal effect. On activity change, negative = cytotoxic: top concentration of the series differs between compounds. Summed up:
(§1)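 Assay medium contained NanoLuc luciferase plus cell-permeant prosubstrate, added with HEK293 cells at 600 cells/well. After 5 h at 37 C/5% CO2 compounds were added; plates stayed at 37 C for 40 h with serial luminescence reads.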

Assay [15] is described as follows: A CellTox Green Cytotoxicity Assay to monitor cytotoxicity in HEK293 cells - 0 hour (AID 1224869). Further: nearly all actives have a fitted effect of over 50% in size. Summed up: (§2)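 Cells (HEK293, 600/well) and dye reagent are dispensed together. After 5 h at 37 C, 23 nL compound is pinned in. Plates stay at 37 C for 40 h with fluorescence read at 0h, 8h, 16h, 24h, 32h and 40h.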
Assay [16] is described as follows: qHTS RealTime-Glo MT Cell Viability Assay in HepG2 cells - 40 hour (AID 1224870). Further: nearly all actives have a fitted effect of over 50% in size. Summed up:
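HepG2 cells mixed with RealTime-Glo MT reagents (NanoLuc plus cell-permeant prosubstrate) were seeded at 600 cells/well, incubated 5 h at 37 C/5% CO2, then pinned with compounds in DMSO; nonlytic luminescence tracked viability during 40 h treatment.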

Assay [17] is described as follows: A CellTox Green Cytotoxicity Assay to monitor cytotoxicity in HEK293 cells - 40 hour (AID 1224871). Further: nearly all actives have a fitted effect of over 45% in size. Further: potency means the concentration at half of the fitted maximal effect. Summed up:
as §2

Assay [18] is described as follows: qHTS RealTime-Glo MT Cell Viability Assay in HEK293 cells - 16 hour (AID 1224872). Further: nearly all actives have a fitted effect of over 50% in size. Further: potency means the concentration at half of the fitted maximal effect. On activity change, negative = cytotoxicity: top concentration of the series differs between compounds. Summed up: as §1
A short description of assay [19]: qHTS assay to identify small molecule agonists of the constitutive androstane receptor (CAR) signaling pathway - cell viability counter screen (AID 1224836). Further: nearly all actives have a fitted effect of over 45% in size. Summed up: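 Fluorescence from CellTiter-Fluor indicates live cells after 23 h exposure. The human hepatoma line expresses hCAR and a CYP2B6-2.2kb reporter. Incubation medium contains 0.75 uM PK11195 (final).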

Assay [20] in a line: qHTS assay to identify small molecule agonists of the hypoxia (HIF-1) signaling pathway - cell viability counter screen (AID 1224844; calls by dose curve; further: nearly all actives have a fitted effect of over 50% in size; further: potency means the concentration at half of the fitted maximal effect). Summed up: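 Cytotoxicity was measured in parallel with the HRE-driven beta-lactamase readout: after 17 hrs of compound exposure at 37C, HRE-bla ME-180 cells received CellTiter-Glo and luminescence was recorded 30 min later.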

Values without a mark were called inactive. Inconclusive results are not listed. Active and inactive are the calls of the source. Unless noted, the call rests on the fitted dose curve; in most records, active means well fitted curve in the direction sought with a large enough effect in the repeat runs; inconclusive means weak or mixed curves; inactive means no such curve, though single readings can be large; an effect the other way counts as inactive or inconclusive.
On the % scale 0 is the no-effect control and ±100 the full control effect.

Nuclear receptor subfamily 1 group I member 3 (Homo sapiens), sequence (Q14994 whole entry, looked up): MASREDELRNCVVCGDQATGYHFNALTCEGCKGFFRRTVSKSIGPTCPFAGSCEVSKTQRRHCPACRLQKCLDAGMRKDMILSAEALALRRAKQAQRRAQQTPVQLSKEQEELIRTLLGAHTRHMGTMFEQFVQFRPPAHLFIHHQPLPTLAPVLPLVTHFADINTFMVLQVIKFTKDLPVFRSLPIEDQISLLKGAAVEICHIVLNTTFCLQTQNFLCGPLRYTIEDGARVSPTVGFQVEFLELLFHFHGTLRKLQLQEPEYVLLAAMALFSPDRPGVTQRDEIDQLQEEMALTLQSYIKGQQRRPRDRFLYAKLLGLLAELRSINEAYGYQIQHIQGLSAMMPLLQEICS
Thyrotropin receptor (Homo sapiens), sequence (P16473 whole entry, looked up): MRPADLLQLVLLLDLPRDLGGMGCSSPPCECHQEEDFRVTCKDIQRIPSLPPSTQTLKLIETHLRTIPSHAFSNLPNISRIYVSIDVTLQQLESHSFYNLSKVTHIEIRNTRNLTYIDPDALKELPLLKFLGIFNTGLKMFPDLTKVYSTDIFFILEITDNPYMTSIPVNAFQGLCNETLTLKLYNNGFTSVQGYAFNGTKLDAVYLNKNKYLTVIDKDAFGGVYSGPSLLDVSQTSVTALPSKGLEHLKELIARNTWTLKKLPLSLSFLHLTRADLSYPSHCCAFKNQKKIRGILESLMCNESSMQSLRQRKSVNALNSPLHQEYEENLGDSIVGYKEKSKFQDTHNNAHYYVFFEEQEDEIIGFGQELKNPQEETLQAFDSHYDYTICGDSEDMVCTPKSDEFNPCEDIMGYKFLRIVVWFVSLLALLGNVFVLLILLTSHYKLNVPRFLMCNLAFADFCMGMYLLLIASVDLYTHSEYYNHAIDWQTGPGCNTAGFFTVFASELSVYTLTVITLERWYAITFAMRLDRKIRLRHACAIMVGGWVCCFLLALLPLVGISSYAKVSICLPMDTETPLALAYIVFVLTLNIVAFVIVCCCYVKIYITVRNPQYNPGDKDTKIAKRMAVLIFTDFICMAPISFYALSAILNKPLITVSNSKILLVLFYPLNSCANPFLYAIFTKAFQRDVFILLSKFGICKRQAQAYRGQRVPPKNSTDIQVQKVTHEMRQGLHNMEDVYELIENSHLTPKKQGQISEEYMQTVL

Take `C1CCCC1`: the Potency result in assay [1], in assay [2], in [3], in [4], in assay [5] and in [6] was “inactive” throughout. Also, the Potency result in assay [7], in assay [8], in assay [9], in assay [10], in [11] and in [13] was “inactive” throughout. The Potency result in [14], in assay [15], in [16], in assay [17] and in [18] was “inactive” each time. Moreover, the activity change, positive = activation in assay [12] was 9.59%.

For the molecule `CSc1ccc2c(c1)C(N1CCN(C)CC1)Cc1ccccc1S2` (configuration not stated), the Potency entry in assay [19], in [2], in [3], in [15] and in assay [18] was “inactive” in each case. The Potency in assay [13] was 23.9 µM (active).

Regarding `CCCCCCCCCOC(=O)c1ccc(O)cc1`, the Potency result in assay [19], in assay [2], in [3], in assay [5], in assay [15] and in assay [16] was “inactive” in each case. Also, the Potency is 54.2 µM (active) in [20]; 99.3 µM (active) in assay [10]; 38.3 µM (active) in assay [14]; 38.3 µM (active) in assay [17]; 43 µM (active) in assay [18]. The activity change, positive = activation in assay [12] was -33.4%.

As for `CCc1cc(SCc2sc(-c3ccc(C(F)(F)F)cc3)nc2CN2CCN(c3ccc(OC)cc3)CC2)ccc1OCC(=O)O`, the Potency result in assay [1], in assay [2], in assay [3], in assay [6], in [15] and in assay [16] was “inactive” in each case. The Potency in assay [4] is 34.4 µM (active); in [5] it was 19.3 µM (active); in [20], 3.89 µM (active); in assay [8] it was 50.5 µM (active); in assay [10] it was 89.8 µM (active); in assay [11], 17.2 µM (active). The Potency in assay [14] and in assay [18] was 19.5 µM (active) each time. Moreover, the activity change, positive = activation in [12] is -62.5%.

`O=C(OC[C@H]1O[C@@H](OC(=O)c2cc(O)c(O)c(OC(=O)c3cc(O)c(O)c(O)c3)c2)[C@H](OC(=O)c2cc(O)c(O)c(OC(=O)c3cc(O)c(O)c(O)c3)c2)[C@@H](OC(=O)c2cc(O)c(O)c(OC(=O)c3cc(O)c(O)c(O)c3)c2)[C@@H]1OC(=O)c1cc(O)c(O)c(OC(=O)c2cc(O)c(O)c(O)c2)c1)c1cc(O)c(O)c(OC(=O)c2cc(O)c(O)c(O)c2)c1`: the viability change, negative = cytotoxic in [19] is -11.1% [at 19 µM]. The activity, negative = inhibition in assay [2] is -0.544% [at 19 µM]; in assay [5], -8.46% [at 19 µM]. Moreover, the activation in assay [3] was -3.23% [at 19 µM]; in [6], -3.36% [at 19 µM]. Further, the Potency entry in assay [10] is “inactive”. Moreover, the activity change, positive = activation in assay [12] is -16% [at 19 µM]. In addition, the activity change, negative = cytotoxic in [14] was -17.3% [at 15.8 µM]. Besides, in assay [15], the cytotoxicity was -16.9% [at 15.8 µM]. Besides, the cytotoxicity increase in [17] was -40.6% [at 15.8 µM]. In assay [18], the activity change, negative = cytotoxicity was -9.99% [at 15.8 µM].

In the case of `N#CC1(c2ccc(F)cc2)CCC(=O)CC1`, the Potency result in [1], in assay [2], in [3], in [4], in assay [5] and in assay [6] was “inactive” in each case. In addition, the Potency entry in assay [20], in assay [8], in assay [9], in assay [10], in assay [11] and in assay [13] was “inactive” each time. Moreover, the Potency result in [14], in assay [15], in assay [16], in assay [17] and in [18] was “inactive” each time. Also, the activity change, positive = activation in assay [12] is 6.11% [at 42.5 µM].

For the molecule `O=C1CCCCCN1SSN1CCCCCC1=O`, the Potency entry in [19], in assay [3], in assay [4], in assay [6], in assay [14] and in [15] was “inactive” throughout. In assay [18], the Potency result is “inactive”. Moreover, the Potency in assay [2] is 27.3 µM (active); in [20] it was 43.6 µM (active); in [11] it was 54.5 µM (active); in assay [17] it was 49 µM (active). Further, in [12], the activity change, positive = activation was -43.7%.
